Test results reported in PubChem BioAssay (NCI).
The panel holds about 83,000 compounds, 20% with a hit somewhere; the sample as a whole holds those more often.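 Interpretation: 100, growth as untreated; towards 0, rising growth inhibition; 0, no net growth; 0 to -100, cell death. Compounds scoring below 10 were considered active.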 A number with no mark means an inactive call. Active and inactive are the calls of the source.

What was measured:
Assay in all cases: NCI-60 one-dose screen, 48 h (100 = growth as untreated, 0 = no growth, -100 = all killed)
Settings in all cases: 10 µM
NCI-H23 lung = tested on: NCI-H23 lung
NCI-H226 lung = tested on: NCI-H226 lung
NCI-H322M lung = tested on: NCI-H322M lung
HOP-62 NSCLC = tested on: HOP-62 NSCLC
NCI-H460 lung = tested on: NCI-H460 lung
HOP-92 NSCLC = tested on: HOP-92 NSCLC
NCI-H522 lung = tested on: NCI-H522 lung
A549/ATCC NSCLC = tested on: A549/ATCC NSCLC
786-0 renal = tested on: 786-0 renal
COLO 205 colon = tested on: COLO 205 colon
DU-145 prostate = tested on: DU-145 prostate
K-562 leukemia = tested on: K-562 leukemia
MDA-MB-231 breast = tested on: MDA-MB-231 breast
RXF 393 renal = tested on: RXF 393 renal
SF-268 CNS = tested on: SF-268 CNS
SF-295 CNS = tested on: SF-295 CNS
SF-539 CNS = tested on: SF-539 CNS
UACC-257 melanoma = tested on: UACC-257 melanoma
M14 melanoma = tested on: M14 melanoma

Compound | growth (NCI-H23 lung) | growth (NCI-H226 lung) | growth (NCI-H322M lung) | growth (HOP-62 NSCLC) | growth (NCI-H460 lung) | growth (HOP-92 NSCLC) | growth (NCI-H522 lung) | growth (A549/ATCC NSCLC) | growth (786-0 renal) | growth (COLO 205 colon) | growth (DU-145 prostate) | growth (K-562 leukemia) | growth (MDA-MB-231 breast) | growth (RXF 393 renal) | growth (SF-268 CNS) | growth (SF-295 CNS) | growth (SF-539 CNS) | growth (UACC-257 melanoma) | growth (M14 melanoma)
COc1cc(/C=C/C(=O)c2cc(-c3ccc(C(F)(F)F)cc3)ccc2O)cc(OC)c1OC | 64.3% | 84.1% | 82.1% | 98.7% | 56.5% | 63.1% | 40.8% | 81.4% | 80.3% | 71.6% | 81% | 41% | 61.3% | 61% | 76.2% | 78.1% | 92.3% | 82.5% | 81.8%
CC1(C)CCc2cc(-c3ccn(S(=O)(=O)c4ccc(Cl)cc4)n3)ccc2O1 | 65.5% | 74.4% | 94.2% | 92.9% | 73.8% | 8% (active) | 66.2% | 67.4% | 71.4% | 117% | 88.3% | 52.4% | 76.4% | 89% | 90.7% | 78.7% | 101% | 64.9% | 80.1%
O=[N+]([O-])c1ccc(S(=O)(=O)OCCCCOS(=O)(=O)c2ccc([N+](=O)[O-])cc2)cc1 | 102% | 90.1% | 112% | 98.5% | 108% | 110% | 96.8% | 103% | 99% | 117% | 107% | 94.7% | 106% | 112% | 106% | 105% | 104% | 108% | 104%
CCOC(=O)c1cc2c(n1Cc1ccccc1)-c1oncc1CC2 | 89.5% | 84.4% | 60.4% | 92.5% | 19.6% | 75.6% | 41.1% | 89.1% | 107% | 86.2% | 82.8% | 15.3% | 95.8% | 94.6% | 54.2% | 64.5% | 90.5% | 103% | 99.6%
COC(=O)CCCCCCCCC(C)c1ccc(C(C)=O)cc1 (stereo not drawn) | 99.9% | 104% | 121% | 100% | 108% | 113% | 101% | 105% | 102% | 114% | 108% | 92.3% | 119% | 111% | 104% | 92.1% | 101% | 119% | 121%
COc1cc(NS(C)(=O)=O)ccc1Nc1c2ccc(Cl)cc2nc2c(OC)cccc12 | -23.6% (active) | -37.4% (active) | 57.5% | -14.3% (active) | -46.9% (active) | 14.5% | -6.02% (active) | -7.09% (active) | -39.5% (active) | 34.3% | -43.6% (active) | 13.4% | 62.6% | -11.3% (active) | 9.76% (active) | 14.5% | -53.8% (active) | 34.2% | 14.1%
CCOc1nc(-c2ccccc2)cc2c(O)c(C(=O)N/N=C/c3ccc(OC)cc3)[nH]c(=O)c12 | 97.9% | 109% | 124% | 105% | 101% | 74.6% | 83.1% | 110% | 116% | 87.7% | 122% | 74.4% | 126% | 6.86% (active) | 112% | 91% | 93.2% | 130% | 110%
COc1ccc(Cn2cc3c(c2-c2ccccc2)CC(C)(C)c2cnoc2-3)cc1 | 34.4% | 52.4% | 34.1% | 34.2% | 9.42% (active) | 59.9% | 43.3% | 49.6% | 35.4% | 2.39% (active) | 37.6% | 18% | 57.6% | 20.3% | 40.9% | -10.7% (active) | 6.34% (active) | 58.3% | 40.1%
CCOC(=O)c1cc2c(n1Cc1cc(OC)cc(OC)c1)-c1oncc1CC2 | 38.4% | 30.5% | -1.31% (active) | 58% | 9.46% (active) | 80% | 4.32% (active) | 29% | 33.7% | 1.38% (active) | 13.8% | 16.7% | 30.4% | 18.7% | 50.5% | -4.53% (active) | -7.41% (active) | 60.5% | 1.54% (active)
CC1(C)Cc2c(cn(Cc3ccccc3)c2-c2ccccc2)-c2oncc21 | 96.7% | 92.2% | 126% | 107% | 113% | 67.8% | 90.1% | 86.2% | 97.5% | 103% | 103% | 74.7% | 104% | 98% | 107% | 99.5% | 107% | 101% | 100%
CC(=O)Nc1nc(C)c(C(=O)NNC=O)s1 | 97.4% | 92.7% | 155% | 111% | 105% | 67.2% | 99.5% | 107% | 118% | 128% | 108% | 54.8% | 106% | 109% | 94.8% | 112% | 102% | 106% | 120%
COc1ccc(C2=Cc3ccc(OC(C)=O)cc3OC2)cc1 | 95.9% | 91.1% | 92.3% | 109% | 103% | 91.8% | 75.4% | 88.3% | 100% | 110% | 90.2% | 72.3% | 52.5% | 94.7% | 87.9% | 104% | 85.7% | 99.7% | 122%
COc1ccc(-c2n/c(=C\c3c(O)[nH]c4ccccc34)cc3c2=Nc2ccccc2-3)cc1 | 33.8% | 59.7% | 96% | 86.2% | 9.63% (active) | 42.1% | 63.1% | 37.4% | -31.3% (active) | 35.9% | 19.1% | -8.09% (active) | 30.6% | 44.8% | 5.04% (active) | 38.5% | 82.6% | 91.8% | 3.99% (active)
COc1cc(C2c3cc4c(cc3C(O)C(CO)C2CO)OCO4)cc(OC)c1OC (stereo not drawn) | 43.2% | 40.4% | -0.279% (active) | 40.7% | 4.74% (active) | 65.4% | 3.32% (active) | 47.4% | 39.1% | -3.75% (active) | 0.809% (active) | 11.3% | 41.2% | -6.08% (active) | 35.9% | -42.8% (active) | -16.4% (active) | 62% | 22.5%
CCSc1nc2c([nH]1)c(=O)n(C)c(=S)n2C | 98.6% | 117% | 117% | 98% | 107% | 103% | 102% | 107% | 100% | 106% | 112% | 115% | 116% | 117% | 106% | 114% | 97.9% | 108% | 109%
COc1ccc(C(=O)n2nc(CC(=O)NCc3ccccc3)nc2N)cc1 | 108% | 106% | 95.4% | 108% | 115% | 111% | 104% | 109% | 97% | 117% | 115% | 95.7% | 96.2% | 118% | 108% | 108% | 112% | 105% | 101%
O=C(/C=C/c1nnc2n(Cc3ccccc3)c(=O)c3c4c(sc3n12)CCCC4)c1ccccc1 | 96.9% | 102% | 107% | 92.4% | 104% | 77.1% | -3.27% (active) | 104% | 83.8% | 78.6% | 121% | 5.09% (active) | 106% | 98.3% | 75.5% | 40.4% | 99.6% | 86.5% | 92.7%
